An excerpt weighted towards active compounds, which were near 11% of everything screened.
USP28 block – human USP28 deubiquitinase inhibition; AID 1645857; purified USP28, Ub-rhodamine cleavage fluorescence, 30 min; Q96RU2; inhibition, % at 25 µM; hit rate 3% among 47,000
USP30 block – inhibitors of human USP30 deubiquitinase. hit rate 5.3% among 47,000. AID 1645860. Q70CQ3. purified USP30, Ub-rhodamine cleavage fluorescence. inhibition, % at 25 µM
USP17 block – human USP17-like deubiquitinase inhibition. A8MUK1. purified USP17, Ub-rhodamine cleavage fluorescence, 3 h. inhibition, % at 50 µM. hit rate 6.5% among 47,000. AID 1645855
Target sequence (A8MUK1 whole entry, looked up): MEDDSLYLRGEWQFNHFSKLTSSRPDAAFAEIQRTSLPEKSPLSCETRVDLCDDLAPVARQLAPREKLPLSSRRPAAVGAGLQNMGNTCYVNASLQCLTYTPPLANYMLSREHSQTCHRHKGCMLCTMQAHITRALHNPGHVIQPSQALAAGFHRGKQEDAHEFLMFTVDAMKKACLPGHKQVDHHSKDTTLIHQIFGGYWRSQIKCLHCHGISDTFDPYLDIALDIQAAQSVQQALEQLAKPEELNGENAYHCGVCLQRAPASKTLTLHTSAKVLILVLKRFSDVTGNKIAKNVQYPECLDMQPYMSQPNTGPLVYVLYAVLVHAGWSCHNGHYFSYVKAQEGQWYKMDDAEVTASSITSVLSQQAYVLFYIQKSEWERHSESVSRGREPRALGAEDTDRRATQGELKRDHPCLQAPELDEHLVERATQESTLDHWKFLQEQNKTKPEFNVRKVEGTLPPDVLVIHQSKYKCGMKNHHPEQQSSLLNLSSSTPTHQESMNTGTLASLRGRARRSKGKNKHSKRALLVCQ
An asterisk follows results filed as active; i = inactive; . = no result shown. No stated cut-off is given here; in the data, active means inhibition above about 30%; inactive means the rest.

SMILES	USP28 block	USP30 block	USP17 block
Cc1ccc(COc2cc(C(=O)NC(C)C)c3ccccc3n2)cc1	12	35*	10
Cc1ccc(Cn2nnc3c(=O)n(Cc4nc(-c5ccc(C)cc5)no4)cnc32)cc1	-3	15	34*
COc1cccc(CC(=O)N2CCC3(CC2)NC(=O)[C@H]2CN(C(C)=O)C[C@H]23)c1	5	4	-1
COC1=CC(=O)C=C(C(=O)O)C12Oc1c(Cl)c(C)c(Cl)c(O)c1C2=O (configuration not stated)	-8	-101	-5
Fc1cccc(-n2cc(-c3noc(-c4ccccn4)n3)nn2)c1	81*	89*	30*
O=C(/C=C/c1c(F)cccc1Cl)NCc1ccccn1	-10	-64	-21
Cc1cccc(CN2CCC3(COCc4c(C)nc(N5CCOCC5)nc43)C2)c1 (configuration not stated)	18	12	1
O=C(Cc1nnc(-c2cnccn2)o1)NCc1ccc(Cl)cc1	-4	-2	-7
O=C(NC1CC1)c1cc(-c2cccnc2)n(-c2ccccc2)n1	16	31*	16
CCCCCc1cc(O)c2c(ccc3c(O)c4c(cc32)C(C)(C)c2cc(O)cc(O)c2C4=O)c1	10	-17	31*
O=C(Cn1ncc2c(N3CCCCC3)ncnc21)NCc1ccc2c(c1)OCO2	13	55*	55*
Cc1cccc(-c2noc(CCn3c(=O)[nH]c4ccccc4c3=O)n2)c1	30*	18	61*
CCCCN1CCS(=O)(=O)c2c(Cl)c(F)nc(Oc3ccc(OC)cc3)c21	10	4	25
CC(O)[C@H](NC(=O)[C@@H]1CCCN1C(=O)C1(c2ccccc2)CCN(C(=O)OC(C)(C)C)CC1)C(=O)O (some centres not stated)	-17	-20	-4
COc1cc(OCC(=O)NC(C)C)cc2c1C(=O)O[C@@H](C)CCCC(=O)CCCCC2	7	13	4
C=C[C@]1(C)CC[C@]2(C)[C@@H](C1)[C@@H](O)C[C@H]1[C@]3(C)CCC[C@@]12OC3=O	-7	-11	-39
Cc1cccc(NC(=O)c2noc3c2CCCC3)n1	.	.	4
Cn1c(SCC(=O)NCc2ccccc2)nnc1-c1cc2ccccc2o1	0	-22	18
O=C(COC(=O)c1ccc2c(=O)n3c(nc2c1)CCCCC3)c1ccc2c(c1)OCCO2	19	-2	-6
O=S(=O)(NCc1ccc(F)cc1)c1cc(C(F)(F)F)ccc1Cl	21	24	11
CC1CCN(c2nc3c(c(=O)[nH]2)CN(Cc2cccnc2)CC3)CC1	14	16	18
Cc1cccc(C(=O)OCC(=O)N2CCC(Cc3ccccc3)CC2)c1O	8	23	6
Cc1ccc(CN2CCCn3nc(C(=O)NCCN4CCCCC4)cc3C2=O)cc1	9	7	-4
COc1ccc(S(=O)(=O)Nc2nc3ccccc3nc2NCc2ccccc2)cc1	0	-13	4
O=C1CC(c2ccccc2)CC2=C1C(c1c[nH]c3ccccc13)N(C(=O)C1CC1)c1ccccc1N2 (configuration not stated)	-8	-62	11
SMILES	USP28 block	USP30 block	USP17 block
COc1ccc(C(=O)O)cc1S(=O)(=O)N(CCc1ccccc1)Cc1ccccc1	20	39*	13
CSCCC(NC(=O)COc1ccc(Cl)cc1)c1nc2ccccc2[nH]1 (configuration not stated)	-26	-106	.
COc1ccccc1Nc1ncc(C(=O)NCc2ccc(F)cc2)c2ccccc12	-4	-29	35*
COCCn1c(SCC(=O)Nc2ccc(OC)cc2)nnc1-c1c[nH]c2ccccc12	-1	-1	9
CC(C)=CCc1c2c(c3occ(-c4ccc(O)c(O)c4)c(=O)c3c1O)C=CC(C)(C)O2	69*	79*	86*
C=C(NC(=O)c1ccc2c(n1)-c1coc(n1)C(=C)NC(=O)C(=C)NC(=O)c1nc(oc1C)C(=C)NC(=O)C(C(C)(C)O)NC(=O)C(=C)NC(=O)c1nc(oc1C)/C(=C/C)NC(=O)[C@H]([C@@H](C)O)NC(=O)c1csc-2n1)C(N)=O (some centres not stated)	-10	-109	22
O=C(CCc1nc2ccccc2[nH]1)N1CCCCC1	.	.	1
C[C@H](NC(=O)[C@H](Cc1ccccc1)n1c(=O)[nH]c2ccccc2c1=O)C(=O)N[C@@H](Cc1ccccc1)C(=O)O	5	6	14
Cc1ccc(NC(=O)Cn2c(=O)nc(N3CCCC(C)C3)c3ccccc32)cc1 (configuration not stated)	1	4	-27
CN(Cc1ccccc1)C(=O)/C(=C\c1ccc(F)cc1)n1ccccc1=O	-2	-6	.
Cc1cc(C)n(-c2ccnc(N3CCC(C(=O)NC4CCCC4)CC3)n2)n1	0	9	-1
O=C(CCC1CCCC1)N1CCN(C(=O)c2cc(-c3ccccn3)n[nH]2)CC1	-3	6	-27
CCc1ncc(CN2CCC3(CC2)Nc2cc(Cl)ccc2C2=NCCN23)cn1	1	6	4
Cc1ccccc1Cn1c(=O)sc2ccccc2c1=O	24	21	17
O=C(Nc1cccc(-c2ccc(N3CCOCC3)nn2)c1)c1ccccc1Br	7	39*	41*
O=C(Nc1ccc2c(c1)OCCCO2)c1cc(S(=O)(=O)N2CCCC2)ccc1Cl	12	15	5
Cc1ccc(C(C)C)cc1OCCOCCN1CCNCC1	60*	27	-11
O=c1c2cc([N+](=O)[O-])ccc2nc(CN2CCN(CCO)CC2)n1-c1ccccc1F	-4	-6	-4
CC1(C(=O)NCc2ccc(F)cc2)Cn2nc(-c3ccco3)cc2C(=O)N1c1ccc2c(c1)OCCO2 (configuration not stated)	35*	5	37*
O=C(NC1CC1)c1ccc2c(=O)n(-c3cccc(F)c3)c(N3CCOCC3)nc2c1	-4	0	2
COc1ccc(-n2nnc3c(SCC(=O)Nc4cc(C)on4)ncnc32)cc1	0	-45	57*
Cc1nn(Cc2ccccc2Cl)c(C)c1C(=O)N1CCc2ccccc21	7	0	9
COc1ccc2c(c1)C(O)(c1c(C)[nH]c3ccccc13)C(=O)N2 (configuration not stated)	-2	-14	-6
CCCCNc1nc2c(-c3ccccc3)nnn2c2ccccc12	-4	9	68*
COc1cccc(C(=O)NCC(c2cccc3ccccc23)N2CCOCC2)c1OC (configuration not stated)	0	9	0
SMILES	USP28 block	USP30 block	USP17 block
COc1ccc(-c2c(NC(=O)C3COc4ccccc4O3)n[nH]c2C)cc1OC (configuration not stated)	32*	11	0
COC(=O)c1cc(NC(=O)/C=C/c2ccc(C(C)C)cc2)ccc1N1CCOCC1	23	-22	-17
Cc1ccc(Nc2nccc(C3CCCN(C(=O)c4cccnc4)C3)n2)nc1 (configuration not stated)	4	8	6
COC1=C2CC(C)CC(OC)C(O)C(C)/C=C(\C)C(OC(N)=O)C(OC)/C=C\C=C(/C)C(=O)NC(=CC1=O)C2=O (configuration not stated)	-4	-33	-14
O=C(Nc1ccc(Cl)cc1)c1noc2c1CCCC2	18	35*	18
CCc1cc(=O)n(CC(=O)NCc2ccc(C)cc2)c(N2CCOCC2)n1	1	9	9
O=C(Nc1ccccc1)NS(=O)(=O)c1ccc2oc(-c3cccnc3)nc2c1	-10	-60	-19
Cc1nc(-c2cccc(C(=O)O)c2)cc(C2CCNCC2)n1	-2	-2	0
CCCN1C(SCC(=O)Nc2ccccc2CC)=NS(=O)(=O)c2ccccc21	6	13	0
COc1ccc(CCNC(=O)CCC(=O)Nc2ccc3nc(N4CCOCC4)cc(C)c3c2)cc1OC	-17	2	3
COc1ccccc1N1CCN(C(=O)/C=C/c2ccc(OCc3ccc(Cl)cc3Cl)cc2)CC1	5	31*	6

Compound activity: PubChem, Buhrlage Lab, Dana-Farber Cancer Institute and Novartis Institutes for BioMedical Research (Cambridge, Mass)
